Laboratory results from PubChem BioAssay (NCATS).
Results filed as inconclusive are left out. Where a call stands in place of a potency, no number is given. Calls of active or inactive are those of the source. The call rests on the fitted dose curve; in most records, active means well fitted curve in the direction sought with a large enough effect; inconclusive means small, poorly fitted or top-dose-only effect, or another doubt; inactive means no such curve, though single readings can be large; an effect the other way counts as inactive or inconclusive. Numbered stars: 1 amine (or outer) side, 2 acyl side, 3 side chain; on linkers, the order of the positions; unused ones are H or OH. Square brackets hold non-standard residues; d marks the D form. Peptide text beside a SMILES is read from it. * marks the point of attachment. ξ: configuration not given here. X4 = O=C(C1CC2(c3ccc(O)cc3)c3ccccc3NC2N1[*:1])[*:2]; ξW = NC(Cc1c[nH]c2ccccc12)C(=O)O; ξY = NC(Cc1ccc(O)cc1)C(=O)O; Octanoyl = CCCCCCCC(=O)*

What was measured:
[1] = HPAF-II 12hr Apoptosis Induction qHTS against the NCATS CANVASS Library (AID 1347358)
Procedure, shortened: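 Apoptosis in HPAF-II pancreatic cancer cells is scored as caspase 3/7 luminescence following a 12-hour exposure to an 11-point compound series.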

[2] = HEK293 12hr Apoptosis Induction qHTS against the NCATS CANVASS Library (AID 1347361)
Procedure, shortened: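 HEK293 cells (500/well) were exposed to an 11-point qHTS concentration series for 12 hours at 37 degrees C. Caspase-3/7 activity was then read by DEVD-substrate luciferase luminescence after 15 min at room temperature.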

[3] = molecular target: Luciferin 4-monooxygenase (Photinus pyralis) (UniProt P08659); assay: Firefly luciferase counterscreen qHTS: Assay Interference Panel against the NCATS CANVASS Library (AID 1347363); further: series mostly up to about 57 µM
Procedure, shortened: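 Purified P. pyralis luciferase was added to compounds (11-point series) preincubated 15 min at room temperature with substrate containing 0.013 mM D-luciferin and 0.013 mM ATP; luminescence was read after 5 min.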

[4] = G06 Cancer Cell Toxicity qHTS against the NCATS CANVASS Library (AID 1347368); further: nearly all actives have a fitted effect of over 60% in size
Procedure, shortened: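 Cytotoxicity toward canine glioma G06 cells is scored from cellular ATP via luminescence after 72 hr compound exposure at 500 cells/well.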

[5] = qHTS for activators of Nrf2/ARE signaling pathway screened against the NCATS CANVASS Library (AID 1347391); further: nearly all actives have a fitted effect of over 60% in size; further: potency means the concentration at half of the fitted maximal effect
Procedure, shortened: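 Cells carrying an ARE-driven beta-lactamase reporter (HepG2 background) are dosed for 16 h, then stained with CCF4. Cell viability in the same wells is measured by CellTiter-Glo luminescence.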

[6] = qHTS for inhibitors of Wild type Zika virus screened against the NCATS CANVASS Library (AID 1347396);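 further: ATP luminescence of surviving cells so rescue from viral cell killing; series mostly up to about 46 µM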
Procedure, shortened: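 Protection against wild-type Zika cytopathic effect is measured in African green monkey Vero 766 cells exposed to an 11-point compound series. Surviving cells are quantified by CellTiter Glo luminescence after 72 h.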

[7] = qHTS for Antimalaria activity screened against the NCATS CANVASS Library (AID 1347380);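 further: Plasmodium falciparum strain Dd2 asexual parasites grown in red blood cells; series mostly up to about 29 µM; nearly all actives have a fitted effect of over 40% in size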
Procedure, shortened: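 Growth inhibition of asexual erythrocytic P. falciparum Dd2 was quantified by SYBR Green DNA staining. Cultures grew 72 h with compound (11-point series) in hypoxic gas at 37C; lysis and staining lasted 18 h.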

[8] = HPAF-II 18hr Apoptosis Induction qHTS against the NCATS CANVASS Library (AID 1347360)
Procedure, shortened: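 HPAF-II cells at 500/well were exposed for 18 h at 37 C to an 11-point compound series. Caspase-3/7 activity was read by Caspase-Glo luminescence after 15 min at RT.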

[9] = qHTS for Hypoxia signaling pathway (HIF-1) antagonists against the NCATS CANVASS Library (AID 1347374); further: nearly all actives have a fitted effect of over 60% in size; further: potency means the concentration at half of the fitted maximal effect
Procedure, shortened: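 HRE-bla ME-180 cells (2,000/well, 0.5% dialyzed FBS) were pre-incubated 5 h, then given an 11-point compound series plus CoCl2 (60 uM solution as added) for 17 h at 37C. CCF4 β-lactamase read (ex 405, em 460/530 nm) after 2 h at RT.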

Sequence of Luciferin 4-monooxygenase (Photinus pyralis) (P08659 whole entry, looked up): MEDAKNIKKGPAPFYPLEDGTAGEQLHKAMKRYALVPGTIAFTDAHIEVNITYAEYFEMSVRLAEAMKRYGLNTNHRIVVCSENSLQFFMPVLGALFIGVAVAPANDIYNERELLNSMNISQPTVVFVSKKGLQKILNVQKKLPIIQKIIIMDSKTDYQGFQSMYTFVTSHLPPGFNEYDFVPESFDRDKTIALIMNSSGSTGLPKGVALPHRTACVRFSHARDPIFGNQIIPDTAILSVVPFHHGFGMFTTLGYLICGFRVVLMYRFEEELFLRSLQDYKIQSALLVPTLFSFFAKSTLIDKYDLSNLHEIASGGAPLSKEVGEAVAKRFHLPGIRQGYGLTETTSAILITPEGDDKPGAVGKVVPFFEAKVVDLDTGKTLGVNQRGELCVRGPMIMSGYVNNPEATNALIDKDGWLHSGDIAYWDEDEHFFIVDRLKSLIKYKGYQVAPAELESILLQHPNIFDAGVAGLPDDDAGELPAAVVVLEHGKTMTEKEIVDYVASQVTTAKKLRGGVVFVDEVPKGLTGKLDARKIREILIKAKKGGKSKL

CC1C(=O)C23CCC1C[C@]21O[C@@H]2C(C)(C)C=CC(=O)[C@@]23COC1=O (stereo partly specified)
Potency [1]: inactive
Potency [2]: inactive
Potency [3]: inactive
Potency [4]: inactive
Potency [5]: inactive
Potency [6]: inactive

C=C1[C@H]2CC[C@@]3(C=CC(=O)[C@@](C)(CCC(=O)Nc4c(O)ccc(C(=O)O)c4O)C3C2)[C@H]1O (stereo partly specified)
Potency [1]: inactive
Potency [2]: inactive
Potency [4]: inactive
Potency [7]: inactive
Potency [5]: inactive

C[C@@]12CCC[C@@](C)(C(=O)O)[C@H]1C[C@@H](O)[C@]13C[C@H]4C[C@H](O[C@@]4(C)C1)[C@@H]23
Potency [1]: inactive
Potency [8]: inactive
Potency [3]: inactive
Potency [4]: inactive
Potency [7]: inactive
Potency [5]: inactive
Potency [6]: inactive

C=C1C[C@@]23C=CC(=O)[C@@](C)(CCC(=O)Nc4c(O)ccc(C(=O)O)c4O)C2C[C@@H]1C(O)C3 (stereo partly specified)
Potency [1]: inactive
Potency [8]: inactive
Potency [2]: inactive
Potency [3]: inactive
Potency [4]: inactive
Potency [7]: inactive
Potency [5]: inactive

C/C1=C\CC(=O)/C=C/C=C\c2csc(n2)[C@@H](C)NC(=O)C[C@@](S)([C@@H](C)C(=O)O)CC1
Potency [8]: inactive
Potency [2]: inactive
Potency [4]: inactive
Potency [7]: inactive
Potency [5]: 18.6 µM (active)
Potency [6]: inactive

CC[C@H](C)[C@H](NC(=O)C(Cc1ccc(O)cc1)NC(=O)C(Cc1c[nH]c2ccccc12)NC(=O)[C@H](C)N)C(=O)N1C(C(=O)NC(Cc2ccc(O)cc2)C(=O)O)CC2(c3ccc(O)cc3)c3ccccc3NC12 (stereo partly specified) (H-A[ξW][ξY]I[X4][ξY]-OH)
Potency [8]: inactive
Potency [2]: inactive
Potency [3]: inactive
Potency [4]: inactive
Potency [7]: inactive
Potency [5]: inactive
Potency [6]: inactive

COc1cc(O)c2c3c(c(O)cc(C)c13)C(=O)OC2
Potency [1]: inactive
Potency [2]: inactive
Potency [3]: inactive
Potency [4]: inactive
Potency [9]: inactive
Potency [7]: inactive

O=Cc1ccc2n1C[C@@]1(C[C@H](O)[C@@H](CO)O1)OC2
Potency [1]: inactive
Potency [8]: inactive
Potency [4]: inactive
Potency [9]: inactive
Potency [7]: inactive
Potency [5]: inactive

C=C1C[C@@]23C=CC(=O)[C@@](C)(CCC(=O)Nc4c(O)ccc(C(=O)O)c4O)C2C[C@@H]1CC3 (stereo partly specified)
Potency [8]: inactive
Potency [2]: inactive
Potency [3]: inactive
Potency [7]: inactive
Potency [5]: 18.6 µM (active)

CC(=O)O[C@H]1CC[C@@]2(C)C(CC[C@]3(C)C2CC=C2C4CC(C)(C)CC[C@]4(C)CC[C@]23C)C1(C)C (stereo partly specified)
Potency [1]: inactive
Potency [8]: inactive
Potency [2]: inactive
Potency [3]: inactive
Potency [4]: inactive
Potency [9]: inactive
Potency [7]: inactive
Potency [5]: inactive
Potency [6]: inactive

CS/C=C/C(N)=O
Potency [1]: inactive
Potency [8]: inactive
Potency [2]: inactive
Potency [3]: inactive
Potency [4]: inactive
Potency [9]: inactive
Potency [7]: inactive
Potency [5]: inactive

Cc1cc(O)cc2oc(C[C@H](C)O)cc(=O)c12
Potency [1]: inactive
Potency [8]: inactive
Potency [2]: inactive
Potency [9]: inactive
Potency [7]: inactive
Potency [5]: inactive

CCCCCCCC(=O)N[C@@H](CC(C)C)C(=O)N[C@H](C=O)CCC(=O)O (Octanoyl-Leu-Glu-aldehyde)
Potency [1]: inactive
Potency [8]: inactive
Potency [2]: inactive
Potency [3]: inactive
Potency [4]: inactive
Potency [9]: inactive
Potency [5]: inactive
Potency [6]: inactive

O=C(O)CC1OCc2c(O)cccc21 (stereo unspecified)
Potency [1]: inactive
Potency [8]: inactive
Potency [2]: inactive
Potency [4]: inactive
Potency [7]: inactive
Potency [5]: inactive
Potency [6]: inactive

COc1cc(/C=C2/C(=O)N(c3ccc(O)cc3C(=O)O)[C@H](c3ccc(O)c(OC)c3)C2C(=O)Nc2ccc(O)cc2C(=O)O)ccc1O (stereo partly specified)
Potency [1]: inactive
Potency [8]: inactive
Potency [3]: inactive
Potency [4]: inactive
Potency [9]: 8.38 µM (active)
Potency [5]: inactive
Potency [6]: inactive

C[C@@H]1O[C@H](c2c(O)cc(O)c3c(=O)cc(-c4ccc(O)cc4)oc23)[C@H](O)[C@H](O)[C@H]1O
Potency [1]: inactive
Potency [2]: inactive
Potency [4]: inactive
Potency [9]: inactive
Potency [5]: inactive
Potency [6]: inactive
